Measurements from PubChem BioAssay (Tox21).
Values joined by “and” are separate entries in the source; they are usually repeats but may differ in a detail not shown here. Identical values can stand only once. Inconclusive results are not listed. A call without a number means that no potency is given here. More than one record can exist for a structure, and the calls need not agree. Active and inactive are the calls of the source. Unless noted, calls come from the whole dose curve.

Assays:
[1] = qHTS assay to identify small molecule antagonists of the sonic hedgehog signaling (Shh) pathway (AID 1259369); note: nearly all actives have a fitted effect of over 45% in size; note: potency is the fitted concentration of half-maximal effect
Outline: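 Conditioned medium drives Shh signalling in 3T3Gli1-Luc cells; compounds in DMSO co-applied, 24hr at 37 C, then luciferase luminescence.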

[2] = target: Estrogen receptor beta (Homo sapiens) (UniProt Q92731); assay: qHTS assay to identify small molecule antagonists of the estrogen receptor beta (ER-beta) signaling pathway (AID 1259378; active = well fitted inhibition curve with a large enough effect in the signal ratio in the repeat runs, not every such curve was filed as active; the % refers to the signal ratio)
Chain of Estrogen receptor beta (Homo sapiens) (Q92731 whole entry, looked up): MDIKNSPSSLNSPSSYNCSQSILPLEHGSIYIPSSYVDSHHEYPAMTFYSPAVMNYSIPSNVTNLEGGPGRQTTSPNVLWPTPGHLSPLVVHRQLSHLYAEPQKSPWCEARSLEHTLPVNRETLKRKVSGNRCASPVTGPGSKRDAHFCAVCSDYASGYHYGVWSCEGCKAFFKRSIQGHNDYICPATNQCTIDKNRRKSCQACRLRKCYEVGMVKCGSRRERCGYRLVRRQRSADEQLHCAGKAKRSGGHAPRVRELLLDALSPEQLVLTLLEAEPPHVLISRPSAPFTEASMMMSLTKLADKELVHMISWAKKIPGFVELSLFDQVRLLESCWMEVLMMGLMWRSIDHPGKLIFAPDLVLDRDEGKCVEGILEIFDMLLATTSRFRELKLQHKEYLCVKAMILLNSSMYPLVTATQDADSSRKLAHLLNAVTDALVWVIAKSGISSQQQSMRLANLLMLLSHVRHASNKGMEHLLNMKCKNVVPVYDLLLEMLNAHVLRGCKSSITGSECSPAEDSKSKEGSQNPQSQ
Outline: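 ER-beta-UAS-bla HEK293T (GripTite) cells in 2% charcoal-stripped FBS medium were preincubated 6 hr at 37C, dosed with compound, then stimulated with 1 nM E2 (final) for 16 hr; beta-lactamase reporter read by B/G FRET fluorescence after 2 hr substrate loading.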

[3] = qHTS assay to identify small molecule agonists of the estrogen receptor beta (ER-beta) signaling pathway - cell viability counter screen (AID 1259380; active = well fitted curve in the direction sought with a large enough effect in the repeat runs; an effect the other way counts as inactive or inconclusive; note: nearly all actives have a fitted effect of over 30% in size; note: potency is the fitted concentration of half-maximal effect)
Outline: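 Cells used were ER-beta-UAS-bla HEK293T in medium with 2% charcoal-stripped FBS. They were treated for 16 hr at 37C. Viability came from CellTiter-Glo luminescence.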

[4] = qHTS assay to identify small molecule antagonists of the estrogen receptor beta (ER-beta) signaling pathway - cell viability counter screen (AID 1259382; active = well fitted curve in the direction sought with a large enough effect in the repeat runs; an effect the other way counts as inactive or inconclusive; note: nearly all actives have a fitted effect of over 55% in size; note: potency is the fitted concentration of half-maximal effect)
Outline: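 Agonist-stimulated (1nM E2) ER-beta-UAS-bla HEK293T cells are incubated with library compounds for 16 hr at 37C. Cell viability is then assessed in the reporter-assay wells by adding CellTiter-Glo and reading luminescence after 30 min.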

[5] = qHTS assay to identify small molecule agonists or antagonists of the thyroid stimulating hormone receptor (TSHR) signaling pathway - wild type cell line counter screen (AID 1259384)
Outline: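 Wild-type HEK293 cells were plated 18 h at 37 C/5% CO2, pin-dosed with compound plus Ro20-1724 medium, held 30 min at room temperature, then given cAMP-d2 and anti-cAMP-cryptate; fluorescence was read after 1 h. Fifteen concentrations, triplicate.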

[6] = target: Thyrotropin receptor (Homo sapiens) (UniProt P16473); assay: qHTS assay to identify small molecule antagonists of the thyroid stimulating hormone receptor (TSHR) signaling pathway (AID 1259385); note: nearly all actives have a fitted effect of over 20% in size; note: potency is the fitted concentration of half-maximal effect
Chain of Thyrotropin receptor (Homo sapiens) (P16473 whole entry, looked up): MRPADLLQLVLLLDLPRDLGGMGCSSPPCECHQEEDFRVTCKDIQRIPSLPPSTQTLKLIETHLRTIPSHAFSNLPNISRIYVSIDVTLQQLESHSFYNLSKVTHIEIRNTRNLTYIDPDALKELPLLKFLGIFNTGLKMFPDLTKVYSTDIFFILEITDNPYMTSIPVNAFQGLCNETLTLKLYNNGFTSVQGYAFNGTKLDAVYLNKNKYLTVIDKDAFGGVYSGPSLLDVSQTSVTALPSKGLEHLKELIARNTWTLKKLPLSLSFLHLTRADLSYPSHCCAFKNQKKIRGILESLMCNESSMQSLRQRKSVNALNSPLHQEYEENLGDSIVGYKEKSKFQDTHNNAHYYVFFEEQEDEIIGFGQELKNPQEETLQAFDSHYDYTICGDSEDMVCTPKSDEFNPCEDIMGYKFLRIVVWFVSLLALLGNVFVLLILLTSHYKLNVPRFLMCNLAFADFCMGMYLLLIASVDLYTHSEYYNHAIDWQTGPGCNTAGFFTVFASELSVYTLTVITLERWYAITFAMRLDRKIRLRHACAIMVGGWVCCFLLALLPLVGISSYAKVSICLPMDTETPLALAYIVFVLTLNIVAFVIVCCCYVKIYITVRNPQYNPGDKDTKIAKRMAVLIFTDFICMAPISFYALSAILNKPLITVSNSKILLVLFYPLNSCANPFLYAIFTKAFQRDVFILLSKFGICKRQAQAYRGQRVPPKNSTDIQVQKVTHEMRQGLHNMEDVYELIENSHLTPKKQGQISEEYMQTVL
Outline: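 TSHR-HEK293 cells were plated and held 18 h at 37C/5% CO2, then given compound plus Ro20-1724 and stimulated with TSH at 1.5 ng/mL final. After 30 min at room temperature, cAMP was detected with cAMP-d2/anti-cAMP-cryptate (1 h) by fluorescence.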

[7] = qHTS assay to identify small molecule agonists of the estrogen receptor alpha (ER-alpha) signaling pathway in the presence of an antagonist - cell viability counter screen (AID 1259386; active = well fitted curve in the direction sought with a large enough effect in the repeat runs; an effect the other way counts as inactive or inconclusive;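 note: cells exposed to compounds for 22 h at 37 °C before the viability read; nearly all actives have a fitted effect of over 30% in size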; note: potency is the fitted concentration of half-maximal effect)
Outline: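 ICI-182,780 at 10.0nM final accompanies the compound titration (15 concentrations, 22hr, 37C) on VM7Luc4E2 cells. The CellTiter-Fluor fluorescence readout runs in the same wells as the luciferase assay.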

[8] = target: Progesterone receptor (Homo sapiens) (UniProt P06401); assay: qHTS assay to identify small molecule agonists of the progesterone receptor (PR) signaling pathway (AID 1346784); note: nearly all actives have a fitted effect of over 30% in size
Chain of Progesterone receptor (Homo sapiens) (P06401 whole entry, looked up): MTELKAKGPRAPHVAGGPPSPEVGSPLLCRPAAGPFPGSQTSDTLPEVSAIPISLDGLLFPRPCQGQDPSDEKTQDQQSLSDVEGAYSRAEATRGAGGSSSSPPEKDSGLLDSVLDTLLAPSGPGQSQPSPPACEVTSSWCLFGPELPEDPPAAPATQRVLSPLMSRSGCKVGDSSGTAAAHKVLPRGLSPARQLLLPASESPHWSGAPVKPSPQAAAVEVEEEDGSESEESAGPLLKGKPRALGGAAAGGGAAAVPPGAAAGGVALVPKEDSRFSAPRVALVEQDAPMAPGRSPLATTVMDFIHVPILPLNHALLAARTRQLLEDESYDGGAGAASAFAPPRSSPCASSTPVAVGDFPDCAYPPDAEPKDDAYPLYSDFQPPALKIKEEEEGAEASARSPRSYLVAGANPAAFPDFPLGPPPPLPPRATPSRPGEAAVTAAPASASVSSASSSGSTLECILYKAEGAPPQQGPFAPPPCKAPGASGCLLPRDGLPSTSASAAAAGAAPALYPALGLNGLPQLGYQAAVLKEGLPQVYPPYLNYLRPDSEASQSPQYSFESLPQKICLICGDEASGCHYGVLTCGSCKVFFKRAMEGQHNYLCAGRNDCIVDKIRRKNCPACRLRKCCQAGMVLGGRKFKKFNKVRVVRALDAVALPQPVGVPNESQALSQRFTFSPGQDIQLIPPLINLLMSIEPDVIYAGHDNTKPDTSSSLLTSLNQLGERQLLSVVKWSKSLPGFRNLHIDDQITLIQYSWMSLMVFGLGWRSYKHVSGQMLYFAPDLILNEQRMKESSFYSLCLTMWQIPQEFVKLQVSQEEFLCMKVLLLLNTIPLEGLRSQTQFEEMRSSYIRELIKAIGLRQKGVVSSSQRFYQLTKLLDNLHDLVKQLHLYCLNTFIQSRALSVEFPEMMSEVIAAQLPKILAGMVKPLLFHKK
Outline: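 HEK 293T PR-UAS-bla reporter cells, 2% charcoal-stripped FBS; 6 hr settle at 37C/5% CO2, compound (DMSO) 16 hr, LiveBLAzer B/G FRET substrate 2 hr RT, fluorescence intensity read.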

[9] = target: Progesterone receptor (Homo sapiens) (UniProt P06401); assay: qHTS assay to identify small molecule antagonists of the progesterone receptor (PR) signaling pathway (AID 1346795; active = well fitted inhibition curve with a large enough effect in the signal ratio in the repeat runs, not every such curve was filed as active; the % refers to the signal ratio; note: potency is the fitted concentration of half-maximal effect)
Outline: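 Beta-lactamase reporter, HEK293T PR-UAS-bla line; 2% charcoal-stripped FBS; 6 hr pre-incubation, 37C/5% CO2. Compound + R5020 1 nM final, 16 hr. LiveBLAzer B/G FRET substrate, 2 hr RT; fluorescence intensity read.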

[10] = qHTS assay to identify small molecule antagonists of the progesterone receptor (PR) signaling pathway - cell viability counter screen (AID 1346798; active = well fitted curve in the direction sought with a large enough effect in the repeat runs; an effect the other way counts as inactive or inconclusive; note: nearly all actives have a fitted effect of over 50% in size; note: potency is the fitted concentration of half-maximal effect)
Outline: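 Luminescence readout (CellTiter-Glo, 30 min, RT) of viability in PR-UAS-bla HEK293T cells exposed to compound and R5020 agonist for 16 hr at 37C, 5% CO2; run in the same wells as the beta-lactamase reporter read.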

[11] = qHTS assay to identify small molecule agonists of the progesterone receptor (PR) signaling pathway - cell viability counter screen (AID 1346799); note: nearly all actives have a fitted effect of over 45% in size; note: potency is the fitted concentration of half-maximal effect
Outline: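 HEK293T PR-UAS-bla, 3,000 cells/well, 2% charcoal-stripped FBS; 6 h settle, compound 16 h at 37C/5% CO2; LiveBLAzer 2 h RT, then CellTiter-Glo 30 min RT, luminescence read.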

[12] = qHTS assay to identify small molecule antagonists of the TGF-beta/Smad signaling pathway - cell viability counter screen (AID 1346824; active = well fitted curve in the direction sought with a large enough effect in the repeat runs; an effect the other way counts as inactive or inconclusive; note: nearly all actives have a fitted effect of over 50% in size; note: potency is the fitted concentration of half-maximal effect)
Outline: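 SBE-bla HEK 293T cells were plated overnight at 37 C, then given compounds in DMSO plus TGF-beta1 (added as 0.25 ng/mL solution) for 5 hr. After the bla read, CellTiter-Glo was added to the same wells and luminescence read after 30 min at room temperature.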

[13] = qHTS assay to identify small molecule agonists of the TGF-beta/Smad signaling pathway - cell viability counter screen (AID 1346829; active = well fitted curve in the direction sought with a large enough effect in the repeat runs; an effect the other way counts as inactive or inconclusive; note: nearly all actives have a fitted effect of over 45% in size; note: potency is the fitted concentration of half-maximal effect)
Outline: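 Same-well cytotoxicity: CellTiter-Glo added after the 2 hr room-temperature beta-lactamase substrate step, luminescence measured 30 min later; cells had 5 hr of compound at 37 C.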

[14] = qHTS assay to identify small molecule agonists of the TGF-beta/Smad signaling pathway (AID 1346859; active = well fitted activation curve with a large enough effect in the signal ratio in the repeat runs, not every such curve was filed as active; the % refers to the signal ratio; note: series mostly up to about 77 µM)
Outline: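 Read-out: fluorescence at 460 and 530 nm (405 nm excitation) after a 2 hr room-temperature incubation with beta-lactamase FRET substrate. SBE-bla HEK 293T cells had been treated with test compounds for 5 hr at 37 C.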

[15] = target: Estrogen receptor beta (Homo sapiens) (UniProt Q92731); assay: qHTS assay to identify small molecule agonists of the estrogen receptor beta (ER-beta) signaling pathway (AID 1259377; active = well fitted activation curve with a large enough effect in the signal ratio in the repeat runs, not every such curve was filed as active; the % refers to the signal ratio; note: potency is the fitted concentration of half-maximal effect)
Outline: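 Beta-lactamase reporter readout: fluorescence of LiveBLAzer B/G FRET substrate after 2 h at room temperature, following 16 h compound treatment of ER-beta-UAS-bla HEK293T cells at 37C in 2% charcoal-stripped FBS medium.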

[16] = target: Androgen receptor (Homo sapiens) (UniProt P10275); assay: qHTS assay to identify small molecule agonists of the androgen receptor (AR) signaling pathway in the presence of an antagonist (AID 1259381); note: nearly all actives have a fitted effect of over 15% in size
Chain of Androgen receptor (Homo sapiens) (P10275 whole entry, looked up): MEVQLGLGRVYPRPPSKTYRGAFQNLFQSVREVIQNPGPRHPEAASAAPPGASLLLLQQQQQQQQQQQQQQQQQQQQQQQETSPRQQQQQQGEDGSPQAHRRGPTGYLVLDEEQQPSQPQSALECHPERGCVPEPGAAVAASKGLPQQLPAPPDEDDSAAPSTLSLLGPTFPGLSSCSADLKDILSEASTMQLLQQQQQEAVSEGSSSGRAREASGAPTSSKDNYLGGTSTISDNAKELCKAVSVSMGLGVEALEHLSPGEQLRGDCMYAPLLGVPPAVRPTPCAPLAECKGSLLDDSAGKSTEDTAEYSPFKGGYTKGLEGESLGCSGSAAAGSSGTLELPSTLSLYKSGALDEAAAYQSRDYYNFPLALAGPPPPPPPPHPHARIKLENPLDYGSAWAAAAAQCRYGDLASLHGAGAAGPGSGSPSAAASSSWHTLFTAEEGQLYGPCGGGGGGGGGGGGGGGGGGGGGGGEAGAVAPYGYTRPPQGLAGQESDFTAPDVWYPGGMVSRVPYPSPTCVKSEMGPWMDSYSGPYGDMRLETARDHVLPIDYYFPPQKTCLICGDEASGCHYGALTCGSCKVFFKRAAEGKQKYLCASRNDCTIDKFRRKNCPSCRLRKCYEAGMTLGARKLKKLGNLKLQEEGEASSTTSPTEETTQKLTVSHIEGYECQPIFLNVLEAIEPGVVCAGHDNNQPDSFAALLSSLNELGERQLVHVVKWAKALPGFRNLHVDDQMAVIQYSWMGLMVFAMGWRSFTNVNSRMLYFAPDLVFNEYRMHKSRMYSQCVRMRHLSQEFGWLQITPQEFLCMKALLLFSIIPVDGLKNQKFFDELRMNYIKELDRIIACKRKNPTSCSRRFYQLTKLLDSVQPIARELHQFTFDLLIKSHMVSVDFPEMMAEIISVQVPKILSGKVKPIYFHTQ
Outline: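 Using human MDA-kb2 cells with an MMTV promoter–luciferase construct (AR and GR response elements), agonist activity is scored under 3.0uM nilutamide (final) co-treatment; 16hr incubation, 37C, luminescence readout via ONE-Glo.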

[17] = target: Estrogen receptor (Homo sapiens) (UniProt P03372); assay: qHTS assay to identify small molecule agonists of the estrogen receptor alpha (ER-alpha) signaling pathway in the presence of an antagonist (AID 1259383); note: nearly all actives have a fitted effect of over 15% in size; note: potency is the fitted concentration of half-maximal effect; for activation: top concentration of the series differs between compounds
Chain of Estrogen receptor (Homo sapiens) (P03372 whole entry, looked up): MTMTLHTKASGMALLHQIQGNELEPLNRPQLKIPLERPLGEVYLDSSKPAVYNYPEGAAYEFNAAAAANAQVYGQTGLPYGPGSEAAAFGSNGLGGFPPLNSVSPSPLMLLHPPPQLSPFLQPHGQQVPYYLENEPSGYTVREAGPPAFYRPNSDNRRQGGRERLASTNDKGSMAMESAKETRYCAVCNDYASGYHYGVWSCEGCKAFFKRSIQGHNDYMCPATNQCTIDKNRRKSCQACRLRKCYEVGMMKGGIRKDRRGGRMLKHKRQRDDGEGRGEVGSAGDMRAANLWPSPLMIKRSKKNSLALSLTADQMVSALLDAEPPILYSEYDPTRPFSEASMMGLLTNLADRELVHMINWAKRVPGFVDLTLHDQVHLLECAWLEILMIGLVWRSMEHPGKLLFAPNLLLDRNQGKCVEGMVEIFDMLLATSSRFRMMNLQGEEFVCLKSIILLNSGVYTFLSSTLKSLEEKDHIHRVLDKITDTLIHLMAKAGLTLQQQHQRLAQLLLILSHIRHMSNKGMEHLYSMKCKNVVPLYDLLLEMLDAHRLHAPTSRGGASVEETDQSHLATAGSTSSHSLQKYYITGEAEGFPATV
Outline: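 Using VM7Luc4E2 cells seeded 24hr before treatment, antagonist ICI-182,780 (10.0nM final) was added, followed by compounds at 15 concentrations. Plates incubated 22hr; ONE-Glo luminescence quantified reporter activity.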

[18] = target: Thyrotropin-releasing hormone receptor (Homo sapiens) (UniProt P34981); assay: qHTS assay to identify small molecule antagonists of the thyrotropin-releasing hormone receptor (TRHR) signaling pathway (AID 1346877; active = well fitted inhibition curve with a large enough effect in the repeat runs, not every such curve was filed as active; note: series mostly up to about 51 µM)
Chain of Thyrotropin-releasing hormone receptor (Homo sapiens) (P34981 whole entry, looked up): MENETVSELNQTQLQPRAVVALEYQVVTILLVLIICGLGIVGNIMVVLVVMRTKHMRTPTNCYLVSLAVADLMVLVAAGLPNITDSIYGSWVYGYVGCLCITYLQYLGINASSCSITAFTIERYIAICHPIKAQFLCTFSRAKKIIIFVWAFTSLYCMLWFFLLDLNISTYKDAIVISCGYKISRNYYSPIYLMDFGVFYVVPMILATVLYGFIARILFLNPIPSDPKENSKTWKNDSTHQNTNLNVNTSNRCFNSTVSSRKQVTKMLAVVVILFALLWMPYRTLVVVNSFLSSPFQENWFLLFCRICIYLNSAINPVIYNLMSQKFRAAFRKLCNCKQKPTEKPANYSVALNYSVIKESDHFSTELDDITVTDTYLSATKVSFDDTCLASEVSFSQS
Outline: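 Screening used HEK293 cells engineered with TRHR, with a brief 5 min room-temperature compound exposure preceding addition of TRH to 1 nM. The read-out was kinetic calcium-dye fluorescence, concentration-response from 15 doses in triplicate.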

[19] = target: Thyrotropin-releasing hormone receptor (Homo sapiens) (UniProt P34981); assay: qHTS assay to identify small molecule agonists of the thyrotropin-releasing hormone receptor (TRHR) signaling pathway (AID 1346891);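 note: HEK293 cells expressing TRHR with calcium dye readout; series mostly up to about 58 µM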
Outline: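 HEK293/TRHR cells, 1500 per well, 18 h 37 °C; Ca dye 2 h 37 °C; pin-tool compound addition (agonist mode); kinetic fluorescence 3 min, 1 s reads; 15 concentrations, triplicate.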

[20] = qHTS assay to identify small molecule agonists of the androgen receptor (AR) signaling pathway in the presence of an antagonist - cell viability counter screen (AID 1259379; active = well fitted curve in the direction sought with a large enough effect in the repeat runs; an effect the other way counts as inactive or inconclusive; note: nearly all actives have a fitted effect of over 25% in size; note: potency is the fitted concentration of half-maximal effect)
Outline: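 A CellTiter-Fluor read-out measured viability of MDA-kb2 reporter cells (MMTV promoter with AR and GR response elements). Treatment: nilutamide 3.0uM final with compounds at 15 concentrations, 16 hr, 37C, 0% CO2.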

Structure (SMILES)	Potency [1]	Potency [2]	Potency [3]	Potency [4]	Potency [5]	Potency [6]	Potency [7]	Potency [8]	Potency [9]	Potency [10]	Potency [11]	Potency [12]	Potency [13]	outcome [14]	Potency [15]	Potency [16]	Potency [17]	Potency [18]	Potency [19]	Potency [20]
Oc1ccc2[nH]cc(CCCCN3CC=C(c4ccccc4)CC3)c2c1	3.35 µM (active)	inactive	29.8 µM (active)	inactive	inactive	inactive	inactive	inactive	inactive	inactive	inactive	inactive	inactive	inactive	–	–	–	–	–	–
S=C=NCCc1ccccc1	inactive	–	–	inactive	inactive	inactive	inactive	inactive	19.4 µM (active)	21.7 µM (active)	–	inactive	–	inactive	inactive	inactive	–	–	–	–
CC(C)=CCN1CC[C@@]2(C)c3cc(O)ccc3C[C@@H]1[C@@H]2C	inactive	–	inactive	inactive	inactive	inactive	–	inactive	inactive	inactive	inactive	inactive	inactive	inactive	inactive	–	inactive	inactive	inactive	–
N#Cc1sc2c(=O)c3ccccc3c(=O)c=2sc1C#N	3.86 µM (active)	–	21.7 µM (active)	17.2 µM (active)	–	–	7.7 µM (active)	–	–	30.6 µM (active)	30.6 µM (active)	49 µM (active)	38.9 µM (active)	–	–	inactive	inactive	–	inactive	17.2 µM (active)
CCN1CCC2(CC1)COc1cc3c(cc12)N(C(=O)c1ccc(-c2ccc(-c4nnc(C)o4)cc2C)cc1)CC3	2 µM (active)	–	6.33 µM (active)	11.2 µM (active)	inactive	63.3 µM (active)	–	inactive	–	25.2 µM (active)	8.93 µM (active)	–	–	–	–	inactive	inactive	inactive	inactive	63.3 µM (active)
C=CC(=C)C	inactive	–	inactive	inactive	inactive	inactive	inactive	inactive	inactive	inactive	inactive	inactive	inactive	inactive	inactive	–	inactive	inactive	inactive	–
CC[C@]1(O)CC[C@H]2[C@@H]3CCC4=CCCC[C@@H]4[C@H]3CC[C@@]21C	13.3 µM (active)	–	–	inactive	inactive	inactive	inactive	–	–	–	–	inactive	inactive	inactive	0.0067 µM (active)	–	1.9 nM (active)	–	–	–
CCN(CC)C(=S)S	5.49 µM (active) and 2.42 µM (active)	–	6.08 µM (active) and 9.69 µM (active)	12.1 µM (active)	inactive	inactive	inactive	inactive	49 µM (active) and 6.82 µM (active) and 13.7 µM (active)	61.6 µM (active) and 7.65 µM (active) and 17.2 µM (active)	17.1 µM (active) and inactive	inactive	inactive	inactive	–	–	inactive	–	–	inactive
S=C=Nc1ccccc1	inactive	inactive	–	inactive	–	–	inactive	inactive	inactive	inactive	inactive	inactive	inactive	inactive	–	inactive	inactive	inactive	inactive	inactive
CCOP(=S)(NC(C)C)Oc1ccccc1C(=O)OC(C)C (stereo not drawn)	inactive	–	3.86 µM (active)	–	inactive	–	inactive	inactive	–	–	–	inactive	inactive	–	inactive	–	inactive	inactive	inactive	–
C[C@]12C/C(=C/O)C(=O)C[C@@H]1CC[C@@H]1[C@@H]2CC[C@@]2(C)[C@H]1CC[C@]2(C)O	15.5 µM (active)	–	49 µM (active) and 26.6 µM (active)	49 µM (active)	inactive	inactive	inactive	–	–	–	77.7 µM (active)	inactive	inactive	–	–	–	8.71 µM (active) and 21.1 µM (active)	inactive	inactive	61.7 µM (active) and inactive
Cc1cc(C2CC2)nc(Nc2ccccc2)n1	inactive	–	–	inactive	inactive	inactive	inactive	–	30.6 µM (active)	–	–	inactive	inactive	inactive	–	–	inactive	–	–	inactive
ClC1=C(Cl)[C@]2(Cl)[C@@H]3[C@H]4C[C@H]([C@@H]5O[C@H]45)[C@@H]3[C@@]1(Cl)C2(Cl)Cl	24.3 µM (active)	–	inactive	inactive	inactive	inactive	–	inactive	–	–	–	inactive	inactive	inactive	–	–	inactive	inactive	inactive	inactive
